What is called AC50 is the concentration giving half of the maximal activity seen.

Each structure is given as a SMILES string. The campaign covered roughly 16,000 compounds. About 4,000 (25%) were called active. About 26% were inconclusive and are not listed. A selection follows. A number with no mark means an inactive call. Calls follow the shape of the dose curve; as a rule, active = well fitted curve in the direction sought with a large enough effect; inconclusive = small, poorly fitted or top-dose-only effect, or effect the other way; inactive = no such curve, though single readings can be large or run the other way.

The record followed here is PubChem BioAssay AID1851 (National Center for Advancing Translational Sciences (NCATS), 2009).
% is scaled to controls: 0 for no effect and ±100 for the full control effect.

The target of this experiment is Cytochrome P450 2C9 (Homo sapiens) (UniProt P11712). Description: Cytochrome panel assay with activity outcomes. Particulars: recombinant CYP, pro-luciferin dealkylation, luminescence, p450-cyp2c9; series mostly up to 57.1 µM; activity, negative = inhibition: at the top concentration.
Chain of Cytochrome P450 2C9 (Homo sapiens) (P11712 whole entry, looked up): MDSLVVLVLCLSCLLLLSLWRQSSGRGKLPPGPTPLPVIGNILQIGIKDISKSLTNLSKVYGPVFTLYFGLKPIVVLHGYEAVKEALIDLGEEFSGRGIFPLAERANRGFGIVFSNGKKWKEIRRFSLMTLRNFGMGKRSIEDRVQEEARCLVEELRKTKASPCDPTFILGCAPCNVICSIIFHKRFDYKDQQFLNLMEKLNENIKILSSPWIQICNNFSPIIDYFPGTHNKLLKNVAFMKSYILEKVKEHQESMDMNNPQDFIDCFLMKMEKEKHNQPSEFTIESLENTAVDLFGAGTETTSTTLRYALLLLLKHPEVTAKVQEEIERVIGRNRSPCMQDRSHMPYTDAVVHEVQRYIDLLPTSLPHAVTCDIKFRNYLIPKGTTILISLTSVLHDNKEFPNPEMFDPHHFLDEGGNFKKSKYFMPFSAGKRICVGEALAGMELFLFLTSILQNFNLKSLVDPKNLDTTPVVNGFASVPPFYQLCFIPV
Take `COc1ccc(/C(O)=C2/C(=O)C(=O)N(CCN3CCOCC3)C2c2ccc(C)cc2)cc1` (stereo not drawn): the “activity, negative = inhibition” value was 11.8%.
As to `CN(C)c1ncnc2ccc(-c3ccccc3C#N)cc12`, the activity, negative = inhibition is -7.24% [at 2.29 µM].
The same measure, in the same setting: then `Cc1cc(-c2ccc(Cl)cc2)oc(=O)c1NC(=O)c1ccccc1`, with -24.3%.
Take `CN(C(=O)c1c(O)c2ccccc2n(C)c1=O)c1ccccc1`: the “activity, negative = inhibition” value was -11.7%.
Same read-out and setting: the figure for `NC(=O)c1ncn([C@@H]2O[C@@H](CO)[C@@H](O)[C@H]2O)c1O` is -6.99%.
With `COc1ccc(NC(=O)c2ccc(COc3ccccc3)o2)cc1`, the concentration at half-maximal activity (AC50) is 0.251 µM (active).
As for `CO[C@@H]1COC(=O)[C@@H](C)NC(=O)C/C=C\[C@@H](C)[C@H](NS(=O)(=O)c2ccc(C)cc2)COC(=O)[C@H](C)NC(=O)C/C=C\[C@H]1C`, the activity, negative = inhibition was 9.56% [at 11.4 µM].
`NCC(=O)Nc1ccccc1`: the activity, negative = inhibition was 17% [at 11.4 µM].
As for `COC(=O)C/C=C\[C@@H](C)[C@@H]1C=C[C@H](OC(C)=O)[C@H](COC(C)=O)O1`, the “activity, negative = inhibition” value is 14.8% [at 11.4 µM].
With `CCOC(=O)CC(Nc1nc(N2CCOCC2)nc(N2CCOCC2)n1)c1ccccc1Cl` (stereo not drawn), the half-maximal activity concentration (AC50) was 4.47 µM (active).
`CCCCc1c2ccccc2nc2[nH]c3ccccc3c12`: the “activity, negative = inhibition” value is -11.5%.
Take `COc1ccc(/C(O)=C2/C(=O)C(=O)N(CCCC(=O)O)C2c2ccc(OC)cc2)cc1` (stereo not drawn): the “activity, negative = inhibition” value is -15.5%.
Consider `O=C(NCC1COc2ccccc2O1)C1C2C=CC3(CN(Cc4cccs4)C(=O)C13)O2` (stereo not drawn), for which the concentration at half-maximal activity (AC50) is 31.6 µM (active).
On to `Clc1ccccc1-c1cc(NCCN2CCOCC2)ncn1`, for which the “activity, negative = inhibition” value is 16.8% [at 2.29 µM].
With `COC(=O)[C@@]1(Cc2ccccc2)[C@H]2c3cc(C(=O)N4CCCC4)n(Cc4ccsc4Br)c3C[C@H]2CN1C(=O)c1ccccc1`, the concentration at half-maximal activity (AC50) was 2 µM (active).
Consider `COCc1c(C(N)=O)nnn1-c1nonc1N`, for which the “activity, negative = inhibition” value is -9.91%.
Still for that read-out and setting: the figure for `CCN1CCN(C(=O)N[C@H](C(=O)N[C@@H]2C(=O)N3C(C(=O)O)=C(CSc4nnnn4C)CS[C@@H]23)c2ccc(O)cc2)C(=O)C1=O` is -2.86% [at 25.6 µM]; for `CN(N=O)c1ccc(/C=C\c2ccnc3ccccc23)cc1` it is -6.97% [at 11.4 µM].
Still for that read-out and setting: then `Nc1nc2c(ncn2[C@@H]2C=C[C@@H](CO)C2)c(=O)[nH]1`, with 3.99% [at 11.4 µM].
Consider `O=C(O)c1cc([N+](=O)[O-])ccc1NCCCc1ccccc1`, for which the AC50 was 0.501 µM (active).
As to `O=C(O)c1c[nH]c2cc(OCc3ccccc3)ccc2c1=O`, the activity, negative = inhibition is -11.1% [at 11.4 µM].
For the compound `FC(F)(F)c1ccc(N2CCOCC2)c(Nc2nc3ccccc3n3cnnc23)c1`, the concentration at half-maximal activity (AC50) is 15.8 µM (active).
Still for that read-out and setting: then `CN(C)c1ncc2nc(-c3ccccc3)c(=O)n(C3CC3)c2n1`, with 10 µM (active).
Take `Cc1sc2ccccc2[n+]1CCC(=O)O`: the activity, negative = inhibition is 9.02% [at 11.4 µM].
Still for that read-out and setting: then `CON(C)C(=O)c1nnc2c(n1)[nH]c1ccccc12`, with -19% [at 11.4 µM]; and `Cc1ccsc1/C=N/Nc1nc(Cl)c(Cl)cc1Cl`, with -25.5%.
For the compound `O=C(Nc1cccc(NC(=O)N2CCN(c3ccccc3)CC2)c1)N1CCN(c2ccccc2)CC1`, the half-maximal activity concentration (AC50) was 7.94 µM (active).
As for `N#CC(c1ccc(Cl)cc1)c1nc2ccccc2nc1C(F)(F)F` (stereo not drawn), the AC50 was 1.41 µM (active).
As to `COc1ccc(S(=O)(=O)N/N=C(/C)c2cccc(NC(=O)c3ccccc3Cl)c2)cc1`, the half-maximal activity concentration (AC50) is 0.2 µM (active).
Take `CCOc1cccc(CNCCNC(=O)c2nonc2N)c1`: the “activity, negative = inhibition” value was -17%.
With `O=C(O)CCC(=O)CCC(=O)c1ccccc1`, the “activity, negative = inhibition” value was 5.67%.
On the same count and under the same terms, the figure for `CC(=O)Nc1ccc2c(c1)C(=Nc1ccc(C(=O)O)cc1)c1ccccc1-2` is 16.5% [at 11.4 µM].
For `COc1ccc(NC(=O)N2CCCC3(CCN(C(=O)c4cccc(F)c4)CC3)C2)cc1`, the “activity, negative = inhibition” value is -14.3%.
Take `O=C(CSc1nnc2c3ccccc3c3ccccc3c2n1)Nc1ccccc1`: the AC50 was 2.51 µM (active).
For the compound `Nc1ccn([C@H]2O[C@@H](COP(=O)(O)O)[C@@H](O)[C@H]2O)c(=O)n1`, the activity, negative = inhibition is -6.67% [at 11.4 µM].
Regarding `CSC1(SC2=NCCN2)SC2(NCCN2)S1`, the activity, negative = inhibition was -10.8% [at 11.4 µM].
Same read-out and setting: then `CN(C)Cc1ccccc1-c1cc(NCc2ccccc2)ncn1`, with -1.3% [at 2.29 µM]; and `CC(C)=CCC/C(C)=C/CO/N=C1/C[C@@H](O)[C@@H](O)[C@@H]2[C@@H]3C(=O)N(C[C@@H]4CCCO4)C(=O)[C@H]3CC[C@@H]12`, with 9.34% [at 11.4 µM]; and `COc1ccc(C(=O)N2CCC3(CC2)CN(C(=O)Nc2ccccc2)C3)cc1`, with 0.0177%.
For `CS(=O)(=O)Nc1cccc(-c2nc(Nc3ccccc3)c3ccccc3n2)c1`, the activity, negative = inhibition was -28.2% [at 2.29 µM].
On to `O=C(Nn1cnc2ccccc2c1=O)c1ccc(F)cc1Cl`, for which the “activity, negative = inhibition” value was 13.4%.
With `COC(=O)[C@@]1(Cc2ccc(F)cc2)[C@H]2c3cc(C(=O)N4CCCC4)n(CCc4ccc(O)c(O)c4)c3C[C@H]2CN1C(=O)c1ccccc1`, the AC50 was 3.16 µM (active).
As to `Cc1cc(C(=O)C(=O)NC(C)C)c(C)n1-c1ccc([N+](=O)[O-])cc1`, the “activity, negative = inhibition” value was -6.96%.
For the compound `COc1ccc(CNc2ccnc(-c3cccnc3)n2)c(OC)c1`, the activity, negative = inhibition is 8.69% [at 2.29 µM].
`COc1cccc2c1[C@@H]1CN(CCCCn3c(=O)[nH]c4c(sc5ncc(-c6ccccc6)nc54)c3=O)C[C@H]1CO2`: the “activity, negative = inhibition” value is -12%.
Still for that read-out and setting: then `O=C(O)CCNc1ccccc1C(=O)O`, with 14.2% [at 11.4 µM].
Still for that read-out and setting: the figure for `Nc1nccc(Nc2ccc(S(N)(=O)=O)cc2)n1` is -3.1% [at 11.4 µM]; for `COc1cc(OC)nc(NC(C)=O)n1` it is -11%.
For `Cc1cc(C)nc(NC(=O)CCCC(=O)O)c1`, the “activity, negative = inhibition” value is -9.57%.
In the case of `COc1cccc(Nc2ncc3nc(-c4ccccc4)c(=O)n(Cc4cccs4)c3n2)c1`, the “activity, negative = inhibition” value is -2.75%.
On to `CC1(C)O[C@H]2[C@@H](c3[nH]nc4c(=O)[nH]c(=O)[nH]c34)OC[C@H]2O1`, for which the “activity, negative = inhibition” value was 5.4% [at 11.4 µM].
As to `O=C(Cc1ccccc1[N+](=O)[O-])NCCSCc1c(F)cccc1Cl`, the “activity, negative = inhibition” value is 31.4%.
With `Cc1ccccc1NC1=C(C(=O)c2ccccc2)N(C)S(=O)(=O)c2ccccc21`, the half-maximal activity concentration (AC50) is 3.55 µM (active).
On to `NS(=O)(=O)c1ccc(NC(=O)Nc2cccc3ccccc23)cc1`, for which the activity, negative = inhibition is -9.47% [at 11.4 µM].
As to `O=C(Nc1cccc2ncccc12)c1cccc(F)c1`, the “activity, negative = inhibition” value was 29.7%.
In the case of `CC(C)(C)S(=O)(=O)c1cnc2c(-c3ccc(F)cc3)cnn2c1N`, the “activity, negative = inhibition” value was -14%.
Take `O=S1(=O)C=C(SCc2cccc(Cl)c2)Nc2ccccc21`: the AC50 was 1.58 µM (active).
On the same count and under the same terms, the figure for `COc1cccc(Cn2nnc3c(=O)[nH]c(C4CCCN(C(=O)c5ccccc5Cl)C4)nc32)c1` (stereo not drawn) is 5.01 µM (active); for `Cc1nn(-c2nc3ccccc3[nH]2)c(N)c1-c1ccc(Cl)cc1` it is 3.98 µM (active).
On to `COc1ccccc1N1CCN(C[C@@H](C(=O)NC(C)(C)C)c2ccccc2)CC1`, for which the “activity, negative = inhibition” value is 9.59%.
On to `CC(C)[C@]1(Cl)CC[C@@H]2[C@]3(C)CCC[C@@](C)(C(=O)O)[C@H]3C[C@H](Cl)[C@@]2(Cl)[C@H]1Cl`, for which the activity, negative = inhibition is -25.3% [at 11.4 µM].
With `CCc1nnc(NC(=O)CCC(=O)N2CCN(c3ccccn3)CC2)s1`, the “activity, negative = inhibition” value is -20.4%.
`O=C(Nc1ccc2oc(-c3ccccc3F)nc2c1)c1ccc2c(c1)OCCO2`: the AC50 was 8.91 µM (active).
As to `COc1ccc(/C=N/NC(=O)C2CCN(c3ncc(C(F)(F)F)cc3Cl)CC2)cc1`, the “activity, negative = inhibition” value is -9.1%.
On the same count and under the same terms, the figure for `CC(=O)N1CCC2(CCCN(c3ncccn3)C2)CC1` is -3.08%.
Same read-out and setting: the figure for `COCCn1c(=O)c(-c2cccc(Cl)c2)nc2cncnc21` is -28.7%.
`CCN(CC)S(=O)(=O)c1ccc(C(=O)NC2=C(C(=O)OC)SCC2)cc1`: the half-maximal activity concentration (AC50) is 2 µM (active).
For the compound `COn1c(SCc2cccc(Cl)c2)nc2ccccc2c1=O`, the concentration at half-maximal activity (AC50) is 1.78 µM (active).
Same read-out and setting: the figure for `CCOC(=O)n1c(=O)n(Cc2ccccc2Cl)c2ccccc21` is 8.91 µM (active).
With `FC(F)(F)c1ccc(N2CCN(c3cc(-c4ccccc4)nc4ncnn34)CC2)nc1`, the AC50 was 2.24 µM (active).
With `COCCNc1ncnc2ccc(-c3c(C)noc3C)cc12`, the “activity, negative = inhibition” value is 7.8% [at 2.29 µM].
The same measure, in the same setting: then `COCc1nc2c([nH]1)c(=O)n(C)c(=O)n2CC(C)C`, with 2.72%; and `Cc1ccccc1-c1cncnc1NCc1cccs1`, with 0.654% [at 2.29 µM]; and `CCN(CC)CCC(=O)Nc1ccc2c(c1)N(C(=O)CN(CC)CC)c1ccccc1CC2`, with -22.5%.
The same measure, in the same setting: the figure for `COc1ccccc1/C=C/C=N/N1CCN(Cc2cccc3ccccc23)CC1` is 25.5%; for `Oc1ccc2ccccc2c1C=NCc1c(O)ccc2ccccc12` it is -2.74% [at 11.4 µM].
Take `Clc1ccccc1-c1ccc2ncnc(N3CCNCC3)c2c1`: the activity, negative = inhibition was -9.02% [at 2.29 µM].
As for `Brc1ccc2ncnc(Nc3cccc4ccccc34)c2c1`, the half-maximal activity concentration (AC50) is 2.51 µM (active).
Consider `CC/C(=N/Nc1ccccc1)c1cnnc(SC)n1`, for which the AC50 is 0.891 µM (active).
For the compound `C=CCNC(=O)c1ccc(-c2nc(-c3ccc(Cl)c(Cl)c3)cs2)cc1`, the “activity, negative = inhibition” value is -18.2%.
Regarding `CCN(CC)CC[n+]1ccc2c(C)c3[nH]c4ccccc4c3c(C)c2c1`, the activity, negative = inhibition was 3.85% [at 11.4 µM].
`O=C(c1coc2ccccc2c1=O)N1CCN(c2cccc(C(F)(F)F)c2)CC1`: the AC50 was 12.6 µM (active).
`O=S(=O)(c1ccc(Br)cc1)N1CCN(S(=O)(=O)c2ccc(Br)cc2)CC1`: the activity, negative = inhibition is 25.6% [at 11.4 µM].
For the compound `O=C1CCCC=C1[C@H](CCc1ccccc1)OC(=O)c1ccc(Br)cc1`, the AC50 was 3.16 µM (active).
Consider `O=C1C(=O)c2ccccc2C(O)=C1C(CCc1ccccc1)C1=C(O)c2ccccc2C(=O)C1=O`, for which the AC50 was 3.16 µM (active).
Regarding `O=C(Nc1cccc(F)c1)N1CC[C@@]2(CCCN(C(=O)c3cnccn3)C2)C1`, the “activity, negative = inhibition” value is 1.58%.
Turning to `O=C(Nc1cccc(F)c1)N1CCCC2(CCNCC2)C1`, the AC50 result is “inactive”.
For `COC(=O)CSc1nnc(C)n1-c1cccc(OC)c1`, the “activity, negative = inhibition” value was -19.6%.
Regarding `Cc1ccc(C)c(-n2c(CNC(=O)c3ccco3)nnc2SCC(=O)N2CCc3ccccc32)c1`, the “activity, negative = inhibition” value is -21.7%.
Consider `CCCCNC(=O)NC1C(NC(=O)NCCCC)N(C)C(=O)N1C` (stereo not drawn), for which the “activity, negative = inhibition” value is -17%.
Same read-out and setting: the figure for `Cc1noc(C)c1-c1cc(NC2CC2)ncn1` is -1.99% [at 2.29 µM].
As for `Cc1ccc(NC(=O)/C(=C\c2ccc([N+](=O)[O-])cc2)NC(=O)c2ccccc2)cc1`, the half-maximal activity concentration (AC50) is 11.2 µM (active).
`CCN(CC)CCOC(=O)[C@@H](Cc1cccc2ccccc12)C[C@@H]1CCCO1`: the activity, negative = inhibition is 19.7% [at 25.6 µM].
